# Bioassay records from PubChem BioAssay.
# Sm TGR block – S. mansoni TGR enzyme inhibition | Q962Y6 | purified TGR, DTNB reduction, TNB absorbance 405 nm | Potency, µM (highest dose often 114 µM), most hits filed as inhibitors | 360,000 compounds, 3% hits | AID 485364; active = well fitted inhibition curve with a large enough effect; inconclusive = small, poorly fitted or top-dose-only effect; inactive = no such curve, though single readings can be large or run the other way; note: nearly all actives have a fitted effect of over 60% in size
#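 First, TGR (20 nM dispensed) and NADPH were mixed with compound. Second, a 15 min room-temperature incubation followed. Third, further NADPH and then DTNB were added to start the reaction. Finally, TNB absorbance was monitored kinetically.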
# SARS PLpro yeast – SARS-CoV PLP inhibition in yeast. S. cerevisiae expressing SARS-CoV PLpro, growth rescue. Potency, µM (titrated, usually from 32.9 µM), hits mostly activators. 330,000 compounds, 0.19% hits; calls by dose curve; note: nearly all actives have a fitted effect of over 55% in size
# Hits are given with their value; 0 = inactive; ? = inconclusive; - = no result shown. Compounds with a hit are over-represented: about 3% of the library has one in this group of screens.
SMILES,Sm TGR block,SARS PLpro yeast
O=C1c2oc3ccc(Cl)cc3c(=O)c2C(c2ccco2)N1CCN1CCOCC1 (centres undefined),35µM,0
O=C1C2C3C=CC(C4CC34)C2C(=O)N1Cc1ccco1 (centres undefined),50µM,0
CCc1c(C)c(C#N)c2nc3ccccc3n2c1N(C)C,0,0
NC(=O)C1CCN(C2CC(=O)N(Cc3cccs3)C2=O)CC1 (centres undefined),35µM,0
CCOc1ccc(NC(=O)c2c(NCc3ccc(C)o3)sc3c2CCC(C)C3)cc1 (centres undefined),25µM,-
CSc1ncc(/C=C2/C(=O)NC(=O)N(c3ccc(Cl)cc3)C2=O)cn1,5.62µM,0
CC1(C)CC(=O)C(CS(=O)(=O)c2ccccc2)=C(Cl)C1,7.1µM,?
Cn1nnnc1Sc1ncnc2scc(-c3cccs3)c12,3.55µM,0
COc1ccc2cc(CNc3ccccc3)c(=O)n(CC(=O)Nc3ccc(C)cc3C)c2c1,0,-
COc1ccc(Cl)cc1NC(=O)Cn1c(=O)n(Cc2ccc(F)cc2)c(=O)c2cccnc21,0,-
COc1cc(OC)cc(C(=O)NCc2ccc3[nH]c(C)cc3c2)c1,?,0
COC(=O)C1=C(C(=O)OC)C(c2cc(Br)ccc2O)c2sc(=O)[nH]c2S1 (centres undefined),?,0
COc1ccc(CNC(=O)Cn2c(=O)n3nc(-c4cccc(F)c4)nc3c3ccccc32)cc1OC,0,-
O=C1c2oc3ccccc3c(=O)c2C(c2cccc(O)c2)N1CCCN1CCOCC1 (centres undefined),40µM,0
COc1ccc(OC)c(C(c2c(O)nc(SC)[nH]c2=O)c2c(O)nc(SC)[nH]c2=O)c1,1.4µM,0
N#Cc1ccc(NC(=O)COCc2cc(-c3ccc4c(c3)OCO4)on2)cc1,0,-
O=C(CCc1ccccc1)NC(=S)Nc1ccccc1Br,?,0
CC(=O)C(=Nc1ccccc1Cl)NNc1ccc(Cl)cc1,39.8µM,0
CCc1ccc(NC(=O)CN2C(=O)CCSc3ccccc32)cc1,0,-
Cn1c(SCC(=O)c2cc(Cl)c(Cl)s2)nnc1-c1ccco1,25µM,0
O=S(=O)(c1ccccc1)c1nc(-c2ccco2)oc1N1CCCCC1,45µM,0
Cc1ccc2c(c1)cc(C(=O)NCc1ccccc1C)n2C,0,-
O=C(/C=C/c1ccco1)Nc1ccccc1C(=O)Nc1cccc(C(=O)O)c1,25µM,0
CCCNC(=O)C1=CC(c2ccc3c(c2)OCO3)=NS(=O)(=O)N1C,0,-
Cc1ccc(N2C(=O)NC(=O)/C(=C/c3cnn(-c4ccc(C)cc4)c3)C2=O)cc1,0,0
SMILES,Sm TGR block,SARS PLpro yeast
COCCCN(C(=O)c1cc(-c2ccco2)nc2ccccc12)c1c(N)n(Cc2ccccc2)c(=O)[nH]c1=O,15.8µM,0
Cc1ccc(C2=C(O)c3ccccc3C(=O)C2=O)cc1,0,0
COc1ccc(-c2nc(CS(=O)CC(=O)NC3CCCc4ccccc43)c(C)o2)cc1OC (centres undefined),20µM,0
CCOC(=O)c1cccc(NC(=O)c2cc(C)nc3c2c(C)nn3-c2ccc(C)cc2)c1,0,-
CCN(CC)c1nn2c(=O)c(C(=O)NCc3ccccc3Br)cnc2s1,0,-
N#CC1(NC(=O)Cn2ncc(Cl)c(Cl)c2=O)CCCCC1,18µM,0
COc1ccc(NC(=O)C(Cl)=C(Cl)Cl)cn1,0,0
O=C(Nc1ccc(F)c(Cl)c1)c1cc(S(=O)(=O)N2CCCc3ccccc32)ccc1F,0,-
COc1cccc(-c2cc(C(F)(F)F)n3ncc(C(=O)OC(C)C)c3n2)c1,0,-
Cc1cccc(CNC(=O)c2oc3c(c2C)-c2nn(Cc4ccccc4Cl)cc2CC3)c1,0,-
O=C(Cn1c(=O)n(Cc2ccco2)c(=O)c2oc3ccccc3c21)Nc1ccc(F)c(Cl)c1,0,-
COc1ccc(-c2nc(CSCC(=O)NC3CCCc4ccccc43)c(C)o2)cc1OC (centres undefined),0,0
CCCc1nc2sc3c(=O)[nH]cnc3c2c2c1CCCC2,0,0
O=c1ccc(-c2ccccc2)nn1Cc1c(F)cccc1Cl,0,-
Nc1c(C(=O)Nc2ccccc2F)sc2nc(-c3ccco3)ccc12,2.8µM,0
CNC(=S)Nc1ccc(Cc2ccncc2)cc1,40µM,0
CC(C)C1Oc2ccccc2N(CC(=O)N(Cc2ccncc2)Cc2ccco2)C1=O (centres undefined),32µM,0
COC(=O)c1cc(C)nc2c1c(=O)nc(SCc1ccccc1C)n2C1CC1,0,-
O=C(c1ccc(F)cc1)C(CN1CCOCC1)c1ccccc1 (centres undefined),0,0
CCCCNC(=O)C1=CC(c2ccc3c(c2)OCO3)=NS(=O)(=O)N1C,0,-
COc1cccc(CNC(=O)c2ccc(CS(=O)Cc3ccc(C)cc3)o2)c1 (centres undefined),0,0
Clc1ccc(/C=C/c2nc3ccccc3[nH]2)c(Cl)c1,0,0
O=C1C=C(O)c2cccc3cccc1c23,0,0
Cc1cccc(-n2c(=O)c3c(c4cc(C)ccc4n3C)n(CC(=O)NCC3CCCO3)c2=O)c1 (centres undefined),0,-
COc1ccc(-n2nc3cc(C)c(NC(=O)COc4cccc(C)c4)cc3n2)cc1,0,-
SMILES,Sm TGR block,SARS PLpro yeast
Cc1cc(C)c(S(=O)(=O)N2CCN(Cc3ccc4c(c3)OCO4)CC2)cc1C,0,-
Cc1nn(CC(=O)NCc2cccc(F)c2)c(=O)c2c(C)n(-c3ccc(Cl)cc3)nc12,0,-
COc1ccccc1C(=O)Nc1cccc(C(=O)OCc2cc(=O)n3nc(C)sc3n2)c1,0,-
O=C1C2C(C(=O)N1Cc1ccco1)C1C=CC2C12CC2 (centres undefined),0,0
CCOc1ccc(-c2nnc3ccc(SCC(=O)Nc4nc5ccc(C)cc5s4)nn23)cc1,0,0
C=CCN1C(=O)N/C(=C/c2ccc(C)o2)C1=O,32µM,0
Cc1ccc(N2C(=O)NC(=O)/C(=C/c3ccoc3)C2=O)cc1,?,0
CCc1ccc(CNC(=O)Cn2nc(-c3ccc(Cl)cc3)ccc2=O)cc1,0,-
CCCCn1c(=O)c2oc3ccccc3c2n(Cc2ccccc2C)c1=O,0,-
Nc1cc(-c2ccncc2)c[nH]c1=O,40µM,0
O=C(c1cccc(S(=O)(=O)N2CCOCC2)c1)N(Cc1ccco1)Cc1cccs1,0,0
CCN(CC)CCCNC(=O)c1cc2c(Cl)nc3ccccc3c2s1,0,0
COc1ccc(-n2nc(C(=O)N(C)c3cc(Cl)ccc3OC)c3c4ccccc4n(C)c3c2=O)cc1,0,-
Cc1ccc(CNC(=O)[C@H]2C[C@@H]2[C@H](NP(=O)(c2ccccc2)c2ccccc2)c2ccccc2)o1,50µM,0
CCc1cc(=O)oc2c(C)c3c(cc12)CN(CCc1ccccc1)CO3,0,-
CC(CNC(=O)Cn1c(-c2cccs2)cc2ccccc21)c1ccccc1 (centres undefined),0,-
CCCc1nnc2n1N=C(c1ccc([N+](=O)[O-])cc1)CS2,0,0
Cc1cc2oc3c(c(=O)c2cc1C)C(c1ccc(F)cc1)N(CCCN1CCOCC1)C3=O (centres undefined),0,?
CCC(=O)N1c2ccc(S(=O)(=O)CCC(=O)Nc3ccc(Br)c(C)c3)cc2CC1C (centres undefined),0,-
Cc1ccc2c(c1)NC(=O)C(CC(=O)NCCCN1CCCCC1)O2 (centres undefined),100µM,0
COc1ccc(C(=O)NCc2ccc3[nH]c(C)cc3c2)cc1OC,14µM,0
COC(=O)c1ccc(CSc2nc3c([nH]c4ccccc43)c(=O)n2-c2ccc(F)cc2)o1,0,-
COc1ccc([C@H]2C=C(C(=O)O)O[C@@H](OCc3ccc(CO)cc3)C2)cc1,?,0
